“And” between values parts separate entries of the source, which are not always exact repeats. Identical values can stand only once. Records with an inconclusive call do not appear. Where a structure was tested more than once in an assay, its records may differ in their call. The source made the active and inactive calls. Unless noted, calls come from the whole dose curve.

The results in this text go back to PubChem BioAssay (Tox21).

Test [1] can be described thus: Nuclear factor erythroid 2-related factor 2/antioxidant responsive element (Nrf2/ARE) small molecule agonists: qHTS cell viability counter screen in human keratinocytes (AID 1919968; active = well fitted curve in the direction sought with a large enough effect in the repeat runs; an effect the other way counts as inactive or inconclusive; note: nearly all actives have a fitted effect of over 55% in size; note: potency is the fitted concentration of half-maximal effect). The method, boiled down: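 In human HaCaT keratinocytes stably expressing an ARE-driven luciferase, compound exposure lasted 23 h at 37 C under 5% CO2. Viable cells are quantified with a protease-based fluorogenic reagent (CellTiter-Fluor) read 1 h after addition.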
For orientation: Quantitative high-throughput screening tests each substance at several concentrations.

Test [2] concerns the target KiSS-1 receptor (Homo sapiens) (UniProt Q969F8). As to the kind of experiment: Human kisspeptin (KISS1R) small molecule agonists, calcium flux assay in KISS1R-HEK293 cells (AID 1920064; active = well fitted curve in the direction sought with a large enough effect in the repeat runs; an effect the other way counts as inactive or inconclusive). A digest of the protocol:
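Concentration-response testing used 15 concentrations in triplicate on human KISS1R-expressing HEK293 cells. Calcium-dependent fluorescence (Ex/Em 480/540) was followed kinetically for 3 min after compound transfer.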

The nature of test [3]: G protein-coupled receptor (GPCR) small molecule agonists, calcium flux assay: HEK293 wild type cell line counter screen (AID 1920065). The method, boiled down: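 Fluorescence intensity signals activation. After overnight (18 h) culture and a 1 h calcium dye load at 37 C, compounds are added by pin tool and the plate read at 480/540 nm for 3 min in 1 s steps.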
On the technique in general: Calcium flux is commonly read through the fluorescence of an indicator in the cells.

Test [4] is described as follows: p53 small molecule agonists, cell-based qHTS assay with rat liver microsomes (AID 1963578). The method, boiled down: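 Metabolic activation is supplied by rat liver microsomes with NADPH (each 0.5 mg/mL final). p53RE-bla cells incubate with compound 16 h at 37 C; reporter activity is measured by LiveBLAzer fluorescence.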
Test [5] can be described thus: p53 small molecule agonists, cell-based qHTS assay with rat liver microsomes: qHTS cell viability counter screen (AID 1963580). Note: nearly all actives have a fitted effect of over 45% in size. The method, boiled down: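 Luminescent ATP readout (CellTiter-Glo, 30 min at room temperature) reports viability of p53RE-bla HCT-116 cells after 16 h at 37 C with test compounds under metabolic activation by rat liver microsomes and NADPH at 0.5 mg/mL final each.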

A short description of test [6]: p53 small molecule agonists, cell-based qHTS assay: qHTS cell viability counter screen (AID 1963581). Note: nearly all actives have a fitted effect of over 45% in size. The method, boiled down: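 Luminescence from CellTiter-Glo, reflecting ATP content, serves as the cytotoxicity measure; it is taken after the 2 h reporter substrate step in HCT-116 p53RE-bla cells dosed for 16 h at 37 C.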
Test [7] in a line: p53 small molecule agonists, cell-based qHTS assay (AID 1963582; active = well fitted activation curve with a large enough effect in the signal ratio in the repeat runs, not every such curve was filed as active; the % refers to the signal ratio). A digest of the protocol:
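After plating, p53RE-bla cells sat 5 h in the incubator; compounds or DMSO vehicle were pinned in; a 16 h incubation at 37 C followed; FRET substrate was added and, 2 h later at RT, fluorescence was measured.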

For test [8], the target named is 5-hydroxytryptamine receptor 2A (Homo sapiens) (UniProt P28223). As to the kind of experiment: 5-hydroxytryptamine receptor 2A (HTR2A) small molecule agonists, cell-based qHTS assay (AID 1963587). Note: nearly all actives have a fitted effect of over 30% in size. The method, boiled down:
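HTR2A-CHO cells, plated 18 h at 37 C/5% CO2, dye-loaded 1 h at 37 C; compounds in DMSO added by pin tool (agonist mode). Intracellular calcium flux read as kinetic fluorescence on FDSS over 2 min at 1 s intervals.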

Test [9] has as its target Muscarinic acetylcholine receptor M1 (Homo sapiens) (UniProt P11229). As to the kind of experiment: Cholinergic receptor muscarinic 1 (CHRM1) small molecule antagonists, cell-based qHTS assay (AID 1963588). Note: nearly all actives have a fitted effect of over 40% in size. A digest of the protocol:
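Compounds were tested at 15 concentrations in three independent runs. Dye-loaded CHRM1-CHO cells were exposed 5 min at room temperature before stimulation by acetylcholine added at 50nM. Intracellular calcium was read kinetically on FDSS for 3 min.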

The target is the same in test [10]. As to the kind of experiment: Cholinergic receptor muscarinic 1 (CHRM1) small molecule agonists, cell-based qHTS assay (AID 1963589). Note: nearly all actives have a fitted effect of over 35% in size. A digest of the protocol:
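Fluorescent calcium dye reports M1 activation in stably transfected CHO cells. Compounds, 15 concentrations, added after 1 h dye loading at 37 C; kinetic reading at 1 sec intervals.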

A short description of test [11]: cAMP Responsive Elements (CRE) small molecule agonists, cell-based qHTS assay (AID 1963590). A digest of the protocol: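 Compound exposure lasted 3 h at 37 C/5% CO2 in CRE-bla HEK 293T cells grown in assay medium with 10% dialyzed FBS and 25 mM HEPES. Reporter signal came from LiveBLAzer B/G FRET substrate, 2 h, room temperature.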
In test [12] the target is Beta-2 adrenergic receptor (Homo sapiens) (UniProt P07550). As to the kind of experiment: Adrenergic beta2 receptor (ADRB2) small molecule antagonists, cell-based qHTS assay (AID 1963592). Note: series mostly up to about 92 µM; nearly all actives have a fitted effect of over 50% in size. A digest of the protocol: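 Assay format: CHO-ADRB2 cells, 18-20hr seeding at 37C/5% CO2, then compound plus 1nM isoproterenol agonist mix for 0.5hr RT. Homogeneous time-resolved fluorescence cAMP detection after 1hr, expressed as 665/615 nm ratio.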

The target is the same in test [13]. As to the kind of experiment: Adrenergic beta2 receptor (ADRB2) small molecule agonists, cell-based qHTS assay (AID 1963593).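 Note: CHO cells stably overexpressing human ADRB2.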 A digest of the protocol: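 CHO cells stably over-expressing ADRB2 were plated overnight at 37C, then dosed with compounds plus a stimulation mix containing 100uM IBMX and 25uM Ro-20-1724 for 0.5hr at room temperature. cAMP was measured by HTRF competition, 1hr.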

Test [14] addresses D(2) dopamine receptor (Homo sapiens) (UniProt P14416). As to the kind of experiment: Dopamine D2 receptor (DRD2) small molecule agonists, cell-based qHTS assay (AID 1963594). Note: nearly all actives have a fitted effect of over 35% in size. A digest of the protocol: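 HEK293 cells stably expressing DRD2 were cultured 24 h at 37 C, then given Ro20-1724 (0.1 mM final) and compounds for 10 min at room temperature. NKH477 (200nM) was then added for 30 min. cAMP was read by HTRF.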

A short description of test [15]: p53 small molecule agonists, cell-based qHTS assay with human liver microsomes: qHTS cell viability counter screen (AID 1963579). Note: nearly all actives have a fitted effect of over 45% in size. Note: potency is the fitted concentration of half-maximal effect. The method, boiled down:
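After the 460/530 nm beta-lactamase read, CellTiter-Glo was added to the same wells and luminescence measured after 30 min at room temperature, giving viability of p53RE-bla cells treated 16 h with compounds plus microsomes and NADPH.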

The target of test [16] is 5-hydroxytryptamine receptor 2A (Homo sapiens) (UniProt P28223). As to the kind of experiment: 5-hydroxytryptamine receptor 2A (HTR2A) small molecule antagonists, cell-based qHTS assay (AID 1963586). Note: nearly all actives have a fitted effect of over 45% in size. A digest of the protocol: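 CHO cells stably expressing human HTR2A were plated for 18 h at 37 C, then loaded with calcium dye for 1 h. Compounds were preincubated 5 min at room temperature before DOI (4 nM solution) was added. Kinetic fluorescence was read for 3 min.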

A short description of test [17]: cAMP Responsive Elements (CRE) small molecule antagonists, cell-based qHTS assay (AID 1963591; active = well fitted inhibition curve with a large enough effect in the signal ratio in the repeat runs, not every such curve was filed as active; the % refers to the signal ratio). A digest of the protocol:
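Stimulation used NKH477 at a final 0.25 uM for 3 h in compound-treated CRE-bla HEK293T cells, seeded 18 h beforehand. Reporter activity was measured with LiveBLAzer B/G FRET substrate after 2 h at room temperature.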

A short description of test [18]: p53 small molecule agonists, cell-based qHTS assay with human liver microsomes (AID 1963577).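 Note: p53 response element beta-lactamase reporter cells with liver microsomes plus NADPH.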 A digest of the protocol: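 Steps: plate p53RE-bla cells, incubate 5 h at 37 C; add compound in DMSO; add microsomes (0.5 mg/mL final) and NADPH (0.5 mg/mL final); incubate 16 h at 37 C; add LiveBLAzer, 2 h RT; read fluorescence.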
In test [19] the target is D(2) dopamine receptor (Homo sapiens) (UniProt P14416). As to the kind of experiment: Dopamine D2 receptor (DRD2) small molecule antagonists, cell-based qHTS assay (AID 1963595; active = well fitted inhibition curve with a large enough effect in the signal ratio in the repeat runs, with a control signal flat; the % refers to the signal ratio; note: potency is the fitted concentration of half-maximal effect). A digest of the protocol:
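Stable D2 receptor HEK293 line, 24 h after seeding. Compound preincubated 10 min, then quinpirole (12 nM) with forskolin analogue NKH477 (200 nM), 30 min, room temperature. Detection by time-resolved FRET of cAMP.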

Sequence of Beta-2 adrenergic receptor (Homo sapiens) (P07550 whole entry, looked up): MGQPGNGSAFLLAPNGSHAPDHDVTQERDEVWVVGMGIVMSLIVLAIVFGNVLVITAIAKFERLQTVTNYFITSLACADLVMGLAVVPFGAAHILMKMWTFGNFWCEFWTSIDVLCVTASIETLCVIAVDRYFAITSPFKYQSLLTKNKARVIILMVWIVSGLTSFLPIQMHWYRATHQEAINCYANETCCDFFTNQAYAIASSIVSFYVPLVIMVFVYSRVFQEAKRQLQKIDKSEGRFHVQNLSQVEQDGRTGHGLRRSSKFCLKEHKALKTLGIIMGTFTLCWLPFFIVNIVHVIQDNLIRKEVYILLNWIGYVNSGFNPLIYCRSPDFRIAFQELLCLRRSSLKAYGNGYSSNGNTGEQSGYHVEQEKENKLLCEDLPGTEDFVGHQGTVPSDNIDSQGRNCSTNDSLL
Sequence of D(2) dopamine receptor (Homo sapiens) (P14416 whole entry, looked up): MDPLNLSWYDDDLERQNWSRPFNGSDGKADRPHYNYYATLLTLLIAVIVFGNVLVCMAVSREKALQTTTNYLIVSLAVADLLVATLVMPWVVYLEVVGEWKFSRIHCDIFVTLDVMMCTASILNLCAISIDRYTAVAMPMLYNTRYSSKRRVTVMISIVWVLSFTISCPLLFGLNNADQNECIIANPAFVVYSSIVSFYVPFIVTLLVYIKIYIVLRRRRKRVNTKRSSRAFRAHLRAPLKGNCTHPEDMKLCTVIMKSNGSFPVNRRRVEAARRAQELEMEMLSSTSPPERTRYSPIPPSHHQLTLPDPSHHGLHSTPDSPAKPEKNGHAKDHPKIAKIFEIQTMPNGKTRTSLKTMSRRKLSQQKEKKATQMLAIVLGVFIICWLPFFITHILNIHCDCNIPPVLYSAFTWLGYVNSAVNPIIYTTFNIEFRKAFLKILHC
Sequence of 5-hydroxytryptamine receptor 2A (Homo sapiens) (P28223 whole entry, looked up): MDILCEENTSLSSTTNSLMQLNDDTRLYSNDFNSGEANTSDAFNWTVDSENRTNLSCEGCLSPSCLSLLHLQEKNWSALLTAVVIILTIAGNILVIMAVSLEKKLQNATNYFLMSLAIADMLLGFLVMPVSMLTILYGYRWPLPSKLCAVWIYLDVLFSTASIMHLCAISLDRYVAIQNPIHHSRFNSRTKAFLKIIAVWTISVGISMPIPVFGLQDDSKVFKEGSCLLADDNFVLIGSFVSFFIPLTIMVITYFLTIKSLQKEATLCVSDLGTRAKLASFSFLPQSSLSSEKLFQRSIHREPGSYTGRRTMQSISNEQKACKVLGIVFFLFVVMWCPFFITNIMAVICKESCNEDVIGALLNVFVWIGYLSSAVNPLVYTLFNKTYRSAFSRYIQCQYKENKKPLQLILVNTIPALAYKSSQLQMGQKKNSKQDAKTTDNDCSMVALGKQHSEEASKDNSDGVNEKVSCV
Sequence of KiSS-1 receptor (Homo sapiens) (Q969F8 whole entry, looked up): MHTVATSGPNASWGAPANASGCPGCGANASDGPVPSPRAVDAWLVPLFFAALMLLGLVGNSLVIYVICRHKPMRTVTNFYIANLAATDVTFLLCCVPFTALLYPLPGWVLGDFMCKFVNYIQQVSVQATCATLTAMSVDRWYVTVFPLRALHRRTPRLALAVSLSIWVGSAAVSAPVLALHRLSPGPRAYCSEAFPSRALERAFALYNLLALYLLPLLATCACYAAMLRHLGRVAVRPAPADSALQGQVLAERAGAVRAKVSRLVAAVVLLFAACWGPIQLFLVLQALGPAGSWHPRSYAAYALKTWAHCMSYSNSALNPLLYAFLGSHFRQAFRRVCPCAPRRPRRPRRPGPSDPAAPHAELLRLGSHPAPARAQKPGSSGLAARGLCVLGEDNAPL
Sequence of Muscarinic acetylcholine receptor M1 (Homo sapiens) (P11229 whole entry, looked up): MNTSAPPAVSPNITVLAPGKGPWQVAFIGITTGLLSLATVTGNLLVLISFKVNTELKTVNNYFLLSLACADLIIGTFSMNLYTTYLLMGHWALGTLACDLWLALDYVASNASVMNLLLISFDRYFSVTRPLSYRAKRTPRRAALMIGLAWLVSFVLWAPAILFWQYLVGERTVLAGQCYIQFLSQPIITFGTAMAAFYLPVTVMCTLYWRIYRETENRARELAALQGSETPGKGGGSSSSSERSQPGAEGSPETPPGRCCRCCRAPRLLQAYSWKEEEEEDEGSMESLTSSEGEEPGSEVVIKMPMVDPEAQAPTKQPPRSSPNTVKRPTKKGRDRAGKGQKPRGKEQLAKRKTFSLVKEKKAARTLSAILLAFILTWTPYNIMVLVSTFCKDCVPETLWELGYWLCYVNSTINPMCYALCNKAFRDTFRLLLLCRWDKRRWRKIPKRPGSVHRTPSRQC

Turning to `CCCOc1ccc2c(c1)CC[C@@H]1[C@@H]2CC[C@]2(C)C(OC)CC[C@@H]12` (stereo partly specified), the Potency result in test [1], in test [2], in [3], in test [4], in [5] and in test [6] was “inactive” in each case. For the same compound, the Potency entry in test [7], in test [8], in test [9], in test [10], in test [11] and in [12] was “inactive” each time. Also, the Potency entry in test [13] and in [14] was “inactive” throughout.

On to `COP(=O)(OC)OC(c1ccc(Cl)cc1)P(=O)(OC)OC` (stereo unspecified), for which the Potency result in test [1], in [2], in test [3], in test [15], in test [5] and in test [6] was “inactive” throughout. Also, the Potency result in test [16], in test [8], in test [9], in [10], in [11] and in test [17] was “inactive” throughout. Besides, the Potency result in test [12] and in [14] was “inactive” each time.

Take `CN(C)CCCN1c2ccccc2CCc2ccc(Cl)cc21`: the Potency was 61.1 µM (active) in test [1]; 40.8 µM (active) and inactive in test [15]; 61.1 µM (active) and 18.8 µM (active) in test [19]. In addition, the Potency result in [2], in test [3], in test [18], in test [4], in [5] and in test [6] was “inactive” each time. Further, the Potency result in test [11], in [17], in test [12], in [13] and in test [14] was “inactive” throughout.

Regarding `CC1(C)CCC[C@]2(C)[C@H]3CC(=O)O[C@]3(C)CC[C@@H]12`, the Potency result in [1], in test [2], in test [3], in [4], in [6] and in test [7] was “inactive” in each case. Also, the Potency result in test [16], in test [10], in [12] and in test [14] was “inactive” throughout.

Turning to `O=[N+]([O-])c1cccc(S(=O)(=O)O)c1`, the Potency entry in test [1], in [2], in [3], in test [18], in test [4] and in [15] was “inactive” in each case. Besides, the Potency result in [6], in [7], in test [16], in test [8], in test [9] and in test [10] was “inactive” throughout. The Potency result in test [12], in [13], in [14] and in test [19] was “inactive” throughout.

Regarding `[O-][N+](=Nc1ccccc1)c1ccccc1`, the Potency result in test [1], in test [2], in test [18], in test [4], in test [15] and in test [5] was “inactive” each time. The Potency entry in test [8], in [10], in [11], in test [12], in test [13] and in test [14] was “inactive” throughout. The Potency result in [19] is “inactive”.

As to `NC(=O)Nc1nc2ccccc2[nH]1`, the Potency result in [1], in test [2], in [3], in test [4], in test [15] and in [5] was “inactive” in each case. In addition, the Potency entry in test [6], in test [7], in [16], in test [8], in test [9] and in test [10] was “inactive” throughout. Besides, the Potency entry in [11], in [17], in [12], in test [13], in test [14] and in test [19] was “inactive” in each case.

For `O=C(NCC(O)CO)c1c(I)c(C(=O)NCC(O)CO)c(I)c(N(CCO)C(=O)CO)c1I` (stereo unspecified), the Potency result in [1], in test [2], in test [3], in [18], in [15] and in [5] was “inactive” throughout. The Potency entry in [6], in [7], in test [16], in test [8], in test [10] and in [11] was “inactive” throughout. Also, the Potency entry in test [13], in [14] and in test [19] was “inactive” in each case.

Turning to `CCCCC(=O)O[C@]1(C(=O)CO)[C@@H](C)C[C@H]2[C@@H]3CCC4=CC(=O)C=C[C@]4(C)[C@@]3(F)[C@@H](O)C[C@@]21C`, the Potency result in test [1], in [2], in test [3], in test [18], in test [4] and in [5] was “inactive” throughout. The Potency entry in [6], in test [7], in [16], in [9], in test [10] and in [12] was “inactive” each time. Moreover, the Potency result in test [14] and in test [19] was “inactive” throughout.

As to `C[C@@H](N)C(=O)O`, the Potency result in test [1], in [2], in test [3], in test [4], in test [15] and in test [5] was “inactive” throughout. Also, the Potency entry in [6], in [7], in [16], in [8], in test [9] and in test [11] was “inactive” each time. Also, the Potency result in [17], in [13], in [14] and in [19] was “inactive” throughout.

For `CC1=CCC(C(C)C)C=C1` (stereo unspecified), the Potency entry in [1], in test [2], in test [3], in [18], in test [5] and in [6] was “inactive” in each case. For the same compound, the Potency entry in test [7], in [16], in [8], in test [9], in [10] and in test [11] was “inactive” in each case. Moreover, the Potency entry in test [17], in test [12], in test [13], in [14] and in test [19] was “inactive” in each case.
